Results taken from PubChem BioAssay (NCATS).
Results filed as inconclusive are left out. Active and inactive are the calls of the source. Calls come from the whole dose curve; as a rule, active = well fitted curve in the direction sought with a large enough effect; inconclusive = small, poorly fitted or top-dose-only effect, or another doubt; inactive = no such curve, though single readings can be large; an effect the other way counts as inactive or inconclusive.

Legend:
[1] = Quantitative High-Throughput drug screen in 47 multiple myeloma cell lines against the NCATS MIPE library collection: KMS20_JCRB cell viability assay (AID 1918973); note: potency is the fitted concentration of half-maximal effect; nearly all actives have a fitted effect of over 45% in size
Procedure, shortened: (§1)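 Myeloma cell lines, 500 cells per well, exposed to MIPE 4.0 library compounds for 48 h at 37C, 5% CO2. Viability from ATP by CellTiter-Glo luminescence; normalised to DMSO (100%) and media-only (0%) wells.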

[2] = Quantitative High-Throughput drug screen in 47 multiple myeloma cell lines against the NCATS MIPE library collection: OCIMY1_PLB cell viability assay (AID 1918979); note: nearly all actives have a fitted effect of over 35% in size; note: potency is the fitted concentration of half-maximal effect
Procedure, shortened: (§2)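 Viability after 48 h drug exposure was measured as ATP-dependent luminescence. Cells, 500 per well, sat at 37 °C under 5% CO2; DMSO wells set 100%, media-only wells 0%.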

[3] = Quantitative High-Throughput drug screen in 47 multiple myeloma cell lines against the NCATS MIPE library collection: MM1S_ATCC cell viability assay (AID 1918980); note: nearly all actives have a fitted effect of over 45% in size; note: potency is the fitted concentration of half-maximal effect
Procedure, shortened: as §2

[4] = Quantitative High-Throughput drug screen in 47 multiple myeloma cell lines against the NCATS MIPE library collection: LP1_DSMZ cell viability assay (AID 1918982); note: nearly all actives have a fitted effect of over 35% in size; note: potency is the fitted concentration of half-maximal effect
Procedure, shortened: as §2

[5] = Quantitative High-Throughput drug screen in 47 multiple myeloma cell lines against the NCATS MIPE library collection: L363_DSMZ cell viability assay (AID 1918984); details: L363 myeloma viability, CellTiter-Glo ATP luminescence, 48 h; viability (% of control): at 45.8 µM (top of the series); note: nearly all actives have a fitted effect of over 40% in size; note: potency is the fitted concentration of half-maximal effect
Procedure, shortened: as §2

[6] = Quantitative High-Throughput drug screen in 47 multiple myeloma cell lines against the NCATS MIPE library collection: OCIMY7_PLB cell viability assay (AID 1918987); details: OCI-MY7 myeloma viability, CellTiter-Glo ATP, 48 h; viability (% of DMSO): at 45.8 µM (top of the series); note: nearly all actives have a fitted effect of over 65% in size; note: potency is the fitted concentration of half-maximal effect
Procedure, shortened: as §2

[7] = Quantitative High-Throughput drug screen in 47 multiple myeloma cell lines against the NCATS MIPE library collection: OCIMY5_PLB cell viability assay (AID 1918988); note: nearly all actives have a fitted effect of over 65% in size; note: potency is the fitted concentration of half-maximal effect
Procedure, shortened: as §2

[8] = Quantitative High-Throughput drug screen in 47 multiple myeloma cell lines against the NCATS MIPE library collection: SKMM1_PLB cell viability assay (AID 1919863); details: SKMM1 myeloma viability, CellTiter-Glo ATP, 48 h; viability: active compounds read low; note: nearly all actives have a fitted effect of over 35% in size; note: potency is the fitted concentration of half-maximal effect
Procedure, shortened: as §2

[9] = Quantitative High-Throughput drug screen in 47 multiple myeloma cell lines against the NCATS MIPE library collection: U266_ATCC cell viability assay (AID 1919864); note: nearly all actives have a fitted effect of over 35% in size; note: potency is the fitted concentration of half-maximal effect
Procedure, shortened: as §2

[10] = Quantitative High-Throughput drug screen in 47 multiple myeloma cell lines against the NCATS MIPE library collection: MM1R_ATCC cell viability assay (AID 1918981); note: nearly all actives have a fitted effect of over 35% in size; note: potency is the fitted concentration of half-maximal effect
Procedure, shortened: as §2

[11] = Quantitative High-Throughput drug screen in 47 multiple myeloma cell lines against the NCATS MIPE library collection: KMS28PE_JCRB cell viability assay (AID 1918983); note: nearly all actives have a fitted effect of over 35% in size; note: potency is the fitted concentration of half-maximal effect
Procedure, shortened: as §2

[12] = Quantitative High-Throughput drug screen in 47 multiple myeloma cell lines against the NCATS MIPE library collection: KMS34_JCRB cell viability assay (AID 1918985); note: nearly all actives have a fitted effect of over 40% in size; note: potency is the fitted concentration of half-maximal effect
Procedure, shortened: as §2

[13] = Quantitative High-Throughput drug screen in 47 multiple myeloma cell lines against the NCATS MIPE library collection: OPM1_PLB cell viability assay (AID 1918989); note: nearly all actives have a fitted effect of over 40% in size; note: potency is the fitted concentration of half-maximal effect
Procedure, shortened: as §2

[14] = Quantitative High-Throughput drug screen in 47 multiple myeloma cell lines against the NCATS MIPE library collection: KMS26_JCRB cell viability assay (AID 1918975); note: nearly all actives have a fitted effect of over 45% in size; note: potency is the fitted concentration of half-maximal effect
Procedure, shortened: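 Inhibition of cell viability is measured here. Each line was plated at 500 cells per well, treated with MIPE 4.0 drugs, kept 48 hours at 37C, then assayed for ATP content by CellTiter-Glo luminescence.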

[15] = Quantitative High-Throughput drug screen in 47 multiple myeloma cell lines against the NCATS MIPE library collection: NCIH929_DSMZ cell viability assay (AID 1918978); note: nearly all actives have a fitted effect of over 35% in size; note: potency is the fitted concentration of half-maximal effect
Procedure, shortened: as §2

[16] = Quantitative High-Throughput drug screen in 47 multiple myeloma cell lines against the NCATS MIPE library collection: MOLP8_DSMZ cell viability assay (AID 1918977); note: nearly all actives have a fitted effect of over 45% in size
Procedure, shortened: as §2

[17] = Quantitative High-Throughput drug screen in 47 multiple myeloma cell lines against the NCATS MIPE library collection: MMM1_PLB cell viability assay (AID 1918976)
Procedure, shortened: as §2

[18] = Quantitative High-Throughput drug screen in 47 multiple myeloma cell lines against the NCATS MIPE library collection: KMS21BM_JCRB cell viability assay (AID 1918974); details: ATP luminescence, 48 h; viability: at 45.8 µM (top of the series); note: potency is the fitted concentration of half-maximal effect
Procedure, shortened: as §1

CC[C@H](C)n1cc(C)c2c(C(=O)NCc3c(C)cc(C)[nH]c3=O)cc(-c3ccc(N4CCNCC4)nc3)cc21
inactive: Potency [5]
active: Potency [1] 18.7 µM | Potency [2] 26.4 µM | Potency [3] 0.935 µM | Potency [4] 23.5 µM | Potency [6] 23.5 µM | Potency [7] 23.5 µM | Potency [8] 20.9 µM | Potency [9] 16.6 µM

Cc1cnc(-c2cc(N3CCN(C(=O)CCS(C)(=O)=O)CC3)ncc2Cl)c(C)c1
active: Potency [10] 18.7 µM | Potency [7] 2.96 µM
inactive: Potency [4] | Potency [11] | Potency [12] | viability [8] 114% | Potency [9]

O=[N+]([O-])c1ccc(Nc2ccccc2-c2ccccc2)c2nonc12
inactive: Potency [2] | Potency [12]
active: Potency [5] 16.6 µM | Potency [6] 18.7 µM | Potency [13] 26.4 µM

C[C@@H](NC(=O)c1ncnc(N)c1Cl)c1ncc(C(=O)Nc2cc(C(F)(F)F)c(Cl)cn2)s1
active: Potency [2] 2.96 µM | Potency [3] 16.6 µM | Potency [10] 18.7 µM | Potency [4] 4.69 µM | Potency [12] 4.18 µM | Potency [6] 7.43 µM | Potency [7] 9.35 µM | Potency [8] 16.6 µM | Potency [9] 26.4 µM

C[C@]12CC[C@@H]3c4ccc(O)cc4CC[C@H]3[C@H]1[C@@H](O)[C@@H](O)[C@H]2O
inactive: Potency [14] | Potency [15] | Potency [2] | Potency [4] | Potency [11] | Potency [5] | Potency [12] | Potency [13]
active: Potency [3] 26.4 µM

Cc1ccc(S(=O)(=O)OCC(=O)Nc2ccc(C(=O)O)c(O)c2)cc1
active: Potency [15] 7.43 µM | Potency [7] 18.7 µM
inactive: Potency [16] | Potency [4] | Potency [13] | viability [8] 102%

COc1ccc(-c2oc3c(CC=C(C)C)c(O)cc(O)c3c(=O)c2O)cc1
inactive: Potency [2] | Potency [13]
active: Potency [14] 16.6 µM | Potency [17] 20.9 µM | Potency [15] 10.5 µM | Potency [10] 20.9 µM | Potency [6] 5.9 µM | Potency [7] 14.8 µM

c1ccc(CNc2nc(N3CCOc4ccccc43)nc3c2CCCC3)cc1
inactive: Potency [15] | Potency [10] | Potency [11] | Potency [5] | Potency [6] | Potency [13]

CC(C)(F)C[C@H](N[C@@H](c1ccc(-c2ccc(S(C)(=O)=O)cc2)cc1)C(F)(F)F)C(=O)NC1(C#N)CC1
active: Potency [13] 5.9 µM
inactive: Potency [15] | Potency [3] | Potency [10] | Potency [4] | Potency [12] | Potency [9]

CN1CCC[C@H]1CCO[C@](C)(c1ccccc1)c1ccc(Cl)cc1
inactive: Potency [14] | Potency [16] | Potency [2] | Potency [4] | Potency [12] | viability [8] 84.5%
active: Potency [15] 11.8 µM | Potency [3] 23.5 µM | Potency [11] 23.5 µM | Potency [7] 26.4 µM | Potency [13] 26.4 µM

Cc1cc(NC(=O)Nc2ccc(N(C)C)cc2)c2cc(F)cc(F)c2n1
active: Potency [17] 20.9 µM | Potency [3] 16.6 µM
inactive: Potency [15] | Potency [2] | Potency [11] | Potency [13] | Potency [9]

C=C[C@@H]1CN2CCC1C[C@@H]2C(O)c1ccnc2ccc(OC)cc12 (stereo partly drawn)
active: Potency [17] 11.8 µM | Potency [10] 18.7 µM | Potency [11] 16.6 µM | Potency [7] 3.32 µM | Potency [9] 10.5 µM
inactive: Potency [15] | Potency [2] | Potency [4] | Potency [5]

N#Cc1ccc(Oc2ccc3c(c2)COB3O)cc1
active: Potency [18] 3.32 µM
inactive: Potency [2] | Potency [9]

N#Cc1c(N(CC(=O)O)CC(=O)O)sc(C(=O)O)c1CC(=O)O
inactive: Potency [2] | Potency [4] | Potency [11] | viability [8] 102% | Potency [9]
active: Potency [1] 16.6 µM | Potency [15] 26.4 µM | Potency [6] 8.33 µM

CCNC(=O)c1noc(-c2cc(C(C)C)c(O)cc2O)c1-c1ccc(CN2CCOCC2)cc1
active: Potency [1] 0.0209 µM | Potency [15] 0.0418 µM | Potency [3] 0.0332 µM | Potency [6] 0.0469 µM | Potency [9] 0.0332 µM

CNC(=O)c1c(-c2ccc(F)cc2)oc2cc(N(CCO)S(C)(=O)=O)c(C3CC3)cc12
active: Potency [2] 18.7 µM

Cc1nc(C(=O)NCC(=O)O)c(O)c2ccc(Oc3ccccc3)cc12
active: Potency [17] 0.0053 µM
inactive: Potency [14] | Potency [15] | Potency [2] | Potency [10] | Potency [4] | Potency [5] | Potency [6] | Potency [7] | Potency [13]

CC(C)(C)c1[nH]cnc1C=c1[nH]c(=O)c(=Cc2ccccc2)[nH]c1=O
active: Potency [14] 0.0241 µM | Potency [17] 15.2 µM | Potency [15] 0.0215 µM
